# Where “and” joins values, the source holds several entries; their conditions need not be identical. Identical values can stand only once. Records with an inconclusive call do not appear. Unmarked numbers belong to inactive results. Calls of active or inactive are those of the source. Calls follow the shape of the dose curve; as a rule, active = well fitted curve in the direction sought with a large enough effect; inconclusive = small, poorly fitted or top-dose-only effect, or another doubt; inactive = no such curve, though single readings can be large; an effect the other way counts as inactive or inconclusive.
# Assays:
# [1] = Viability qHTS for spleen associated tyrosine kinase inhibitor (SYKi) naive MV4-11 cells (AID 1963823); also: nearly all actives have a fitted effect of over 40% in size; also: potency is read from the fitted curve at half-maximal effect
# How it was run: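 Luminescence from CellTiter-Glo, developed 10 min at room temperature, gave viability of MV4-11 cells never exposed to SYK inhibitor. Cells (500/well) had been incubated with compounds for 72 hr under standard culture conditions.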
# [2] = Viability qHTS for spleen associated tyrosine kinase inhibitor (SYKi) drug resistant MV4-11 cells (AID 1963824); also: nearly all actives have a fitted effect of over 35% in size; also: potency is read from the fitted curve at half-maximal effect
# How it was run: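 SYK inhibitor-resistant MV4-11 AML cells, 500 per well, added to predispensed compounds and incubated 72 hr at 37 C, 5% CO2. Viability measured by CellTiter-Glo luminescence after 10 min at room temperature.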
# [3] = Cellular viability qHTS for adrenocortical cancer (ACC) cell line NCI-H295R (AID 1963990); also: nearly all actives have a fitted effect of over 60% in size; also: potency is read from the fitted curve at half-maximal effect
# How it was run: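 Viability of NCI-H295R after 48 h of treatment (final up to 46 uM) measured through cellular ATP luminescence.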
# [4] = Quantitative highthroughput screen to assess conditional lethalithy of NOMO1 cells grown in RPMI1640 with untreated serum (RPMI+s) (AID 1963876); also: nearly all actives have a fitted effect of over 35% in size; also: potency is read from the fitted curve at half-maximal effect;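 as to Viability: 100% = DMSO wells and 0% = empty wells without cells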
# How it was run: (§1)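 Each medium arm—HPLM with 10% dialyzed FBS, or RPMI1640 with 5 mM glucose and 10% untreated or dialyzed FBS—was screened against an 11-point, 3-fold compound titration for 48 h at 37 °C, with CellTiter-Glo luminescence as endpoint.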
# [5] = Quantitative highthroughput screen to assess conditional lethalithy of NOMO1 cells grown in RPMI1640 with dialyzed fetal bovine serum (RPMI+ds) (AID 1963877); also: nearly all actives have a fitted effect of over 30% in size; also: potency is read from the fitted curve at half-maximal effect;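 as to Viability: series mostly up to about 46 µM; 100% = DMSO control wells and 0% = empty wells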
# How it was run: as §1
# [6] = Quantitative highthroughput screen to assess conditional lethalithy of NOMO1 cells grown in Human Plasma-Like Medium with dialyzed fetal bovine serum (HPLM+ds) (AID 1963878); also: nearly all actives have a fitted effect of over 35% in size; also: potency is read from the fitted curve at half-maximal effect;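 as to Viability: 100% = DMSO wells and 0% = empty wells on each plate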
# How it was run: as §1
# [7] = Quantitative highthroughput screen to assess conditional lethalithy of P12 Ichikawa cells grown in Human Plasma-Like Medium with dialyzed fetal bovine serum (HPLM+ds) (AID 1963879); details: Potency: viability; also: nearly all actives have a fitted effect of over 35% in size; also: potency is read from the fitted curve at half-maximal effect; as to Viability: series mostly up to about 46 µM
# How it was run: as §1
# [8] = Quantitative highthroughput screen to assess conditional lethalithy of P12 Ichikawa cells grown in RPMI1640 with dialyzed fetal bovine serum (RPMI+ds) (AID 1963880); details: Potency: P12-Ichikawa viability; also: nearly all actives have a fitted effect of over 35% in size; also: potency is read from the fitted curve at half-maximal effect;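 as to Viability: 100% = DMSO wells and 0% = empty wells on each plate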
# How it was run: as §1
# [9] = Quantitative highthroughput screen to assess conditional lethalithy of P12 Ichikawa cells grown in RPMI1640 with untreated serum (RPMI+s) (AID 1963881); details: Potency: viability; also: nearly all actives have a fitted effect of over 35% in size; also: potency is read from the fitted curve at half-maximal effect;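 as to Viability: series mostly up to about 46 µM; 100% = DMSO wells and 0% = empty wells without cells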
# How it was run: as §1
# [10] = Quantitative highthroughput screen to assess conditional lethalithy of SEM cells grown in Human Plasma-Like Medium with dialyzed fetal bovine serum (HPLM+ds) (AID 1963882); also: nearly all actives have a fitted effect of over 35% in size; also: potency is read from the fitted curve at half-maximal effect; as to Viability: series mostly up to about 46 µM
# How it was run: as §1
# [11] = Quantitative highthroughput screen to assess conditional lethalithy of SEM cells grown in RPMI1640 with unreated serum (RPMI+s) (AID 1963883); also: nearly all actives have a fitted effect of over 35% in size; also: potency is read from the fitted curve at half-maximal effect;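 as to Viability: 100% = DMSO wells and 0% = empty wells without cells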
# How it was run: as §1
# [12] = Quantitative highthroughput screen to assess conditional lethalithy of SEM cells grown in RPMI1640 with dialyzed fetal bovine serum (RPMI+ds) (AID 1963884); also: nearly all actives have a fitted effect of over 35% in size; also: potency is read from the fitted curve at half-maximal effect;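 as to Viability: series mostly up to about 46 µM; 100% = DMSO control wells and 0% = empty wells without cells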
# How it was run: as §1
# [13] = Cellular viability qHTS for adrenocortical cancer (ACC) cell line SW-13 (AID 1963989); details: SW-13 ACC cells viability, CellTiter-Glo, 48 h; activity (max response): active compounds read low;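 also: cells grown in serum-free medium with ITS supplement; % is scaled to controls: 0 for no effect and ±100 for the full control effect; nearly all actives have a fitted effect of over 65% in size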
# How it was run: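 Here, serum-free SW-13 cultures were dosed up to 46 uM. Following 48 h, ATP-dependent luminescence (CellTiter-Glo) reported viable cells, and logistic modeling produced IC50 values.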
structure (smiles),measurement,setting,value
CC[N+](CC)(CC)CCOC(=O)C(C1CCCC1)C1CCCC1,Potency,[1],18.8 µM (active)
same,Potency,[2],11.9 µM (active)
same,Potency,[3],inactive
CC(=O)O[C@@]12CO[C@@H]1C[C@H](O)[C@@]1(C)C(=O)[C@H](O)C3=C(C)[C@@H](OC(=O)[C@H](O)[C@@H](NC(=O)OC(C)(C)C)c4ccccc4)C[C@@](O)([C@@H](OC(=O)c4ccccc4)[C@H]21)C3(C)C,Potency,[1],0.0027 µM (active)
same,Potency,[2],0.0024 µM (active)
same,Potency,[3],0.0411 µM (active)
C[N+](C)(CCOc1ccccc1)Cc1cccs1,Potency,[1],inactive
same,Potency,[2],inactive
same,Potency,[3],inactive
O=C(CCN1CCN(CCO)CC1)N1c2ccccc2Sc2ccc(C(F)(F)F)cc21,Potency,[1],inactive
same,Potency,[2],inactive
same,Potency,[3],inactive
OCCN1CCN(CC/C=C2/c3ccccc3Sc3ccc(C(F)(F)F)cc32)CC1,Potency,[1],21.1 µM (active)
same,Potency,[2],21.1 µM (active)
same,Potency,[3],16.4 µM (active)
COC(=O)Nc1ccc(-c2nc(N3CCOCC3)c3cnn(C4CCN(C(=O)OC)CC4)c3n2)cc1,Potency,[1],0.662 µM (active)
same,Potency,[2],1.05 µM (active)
same,Potency,[3],2.51 µM (active)
COC(=O)C1=C(C)NC(C)=C(C(=O)OCC(C)C)C1c1ccccc1[N+](=O)[O-] (configuration not stated),Potency,[1],10.6 µM (active)
same,Potency,[2],10.6 µM (active)
same,Potency,[3],16.4 µM (active)
CCCCNC(=O)NS(=O)(=O)c1ccc(C)cc1,Potency,[1],inactive
same,Potency,[2],inactive
same,Potency,[3],inactive
CCOC(=O)CCNc1cc(N2CCc3ccccc3CC2)nc(-c2ccccn2)n1,Potency,[1],4.68 µM (active)
same,Potency,[2],5.25 µM (active)
same,Potency,[3],8.91 µM (active)
CCOc1ccccc1OCCNC(C)Cc1ccc(OC)c(S(N)(=O)=O)c1 (configuration not stated),Potency,[1],inactive
same,Potency,[4],inactive
same,Potency,[5],inactive
same,Potency,[6],inactive
same,Potency,[7],inactive
same,Potency,[8],inactive
same,Potency,[9],inactive
same,Potency,[10],inactive
same,Potency,[11],inactive
same,Potency,[12],inactive
COc1c(C)c2c(c(O)c1C/C=C(\C)CCC(=O)OCCN1CCOCC1)C(=O)OC2,Potency,[1],1.5 µM (active) and 332 nM (active)
same,Potency,[2],1.19 µM (active) and 833 nM (active)
same,Potency,[3],1.26 µM (active)
c1ccc(-c2cc(CCC3CCNCC3)c3ccccc3n2)cc1,Potency,[1],7.42 µM (active)
same,Potency,[2],6.61 µM (active)
same,Potency,[3],15.8 µM (active)
CCS(=O)(=O)CCn1c([N+](=O)[O-])cnc1C,Potency,[1],inactive
same,Potency,[2],inactive
same,Potency,[3],25.9 µM (active)
COc1ccc(C2Sc3ccccc3N(CCN(C)C)C(=O)C2OC(C)=O)cc1 (configuration not stated),Potency,[1],inactive
same,Potency,[4],inactive
same,Potency,[5],inactive
same,Potency,[6],inactive
same,Potency,[7],inactive
same,Potency,[8],inactive
same,Potency,[9],inactive
same,Potency,[10],inactive
same,Potency,[11],inactive
same,Potency,[12],inactive
CNCC[C@H](Oc1cccc2ccccc12)c1cccs1,Potency,[1],18.8 µM (active)
same,Potency,[2],26.6 µM (active)
same,Potency,[3],18.4 µM (active)
Cc1onc(-c2c(Cl)cccc2Cl)c1C(=O)Cl,Potency,[1],inactive
same,Potency,[2],inactive
same,Potency,[3],inactive
COC(=O)C1=C(C)NC(C)=C(C(=O)O[C@@H]2CCCN(Cc3ccccc3)C2)[C@@H]1c1cccc([N+](=O)[O-])c1,Potency,[1],21.1 µM (active) and 13 µM (active)
same,Potency,[2],15 µM (active) and 13 µM (active)
same,Potency,[3],23.1 µM (active)
CCCC(CCC)C(=O)Nc1ccn([C@@H]2O[C@H](CO)[C@@H](O)C2(F)F)c(=O)n1,Potency,[1],0.411 µM (active)
same,Potency,[2],0.58 µM (active)
same,Potency,[3],inactive
CC(C)[N+](C)(C)CC(O)COc1cccc2ccccc12 (configuration not stated),Potency,[1],inactive
same,Potency,[2],inactive
same,Potency,[3],inactive
CN1CCCC(CC2c3ccccc3Sc3ccccc32)C1 (configuration not stated),Potency,[1],18.8 µM (active)
same,Potency,[2],16.8 µM (active)
same,Potency,[3],18.4 µM (active)
CCCCC1=NC2(CCCC2)C(=O)N1Cc1ccc(-c2ccccc2-c2nn[nH]n2)cc1,Potency,[1],inactive
same,Potency,[2],inactive
same,Potency,[3],inactive
Cc1ccc(C(=O)OCc2ccc([C@@H](CN)C(=O)Nc3ccc4cnccc4c3)cc2)c(C)c1,Potency,[1],1.15 µM (active)
same,Potency,[2],2.29 µM (active)
same,Potency,[3],11.3 µM (active)
C[C@H](NC(=O)Cc1cc(F)cc(F)c1)C(=O)N[C@@H]1C(=O)N(C)c2ccccc2-c2ccccc21,Potency,[1],inactive
same,Potency,[4],11.8 µM (active)
same,Potency,[5],14.8 µM (active)
same,Potency,[6],4.69 µM (active)
same,Potency,[7],2.64 µM (active)
same,Potency,[8],7.43 µM (active)
same,Potency,[9],7.43 µM (active)
same,Potency,[10],4.18 µM (active)
same,Potency,[11],1.18 µM (active)
same,Potency,[12],3.32 µM (active)
same,activity (max response),[13],-7.45%
COc1ccc(S(=O)(=O)N[C@@H](CNc2nc(C)nc(N3CCC(c4ccc5c(n4)NCCC5)CC3)c2C)C(=O)O)cc1,Potency,[1],inactive
same,Potency,[2],inactive
same,Potency,[3],inactive
CC(C)Oc1ccc(-c2nc(-c3cccc4c3CC[C@@H]4NCCO)no2)cc1C#N,Potency,[1],11.8 µM (active)
same,Potency,[2],11.8 µM (active)
same,Potency,[3],28.2 µM (active)
